The entries come from a sample that favours hits as a whole.
PKM2 inhibitor: PKM2 (human) enzyme inhibition; P14618; purified PKM2, ATP generation, Kinase-Glo luminescence; Potency, µM (top dose mostly 57.5 µM), most hits filed as inhibitors; 0.058% of 260,000 active; active = well fitted inhibition curve with a large enough effect; note: nearly all actives have a fitted effect of over 60% in size
Target sequence (P14618 whole entry, looked up): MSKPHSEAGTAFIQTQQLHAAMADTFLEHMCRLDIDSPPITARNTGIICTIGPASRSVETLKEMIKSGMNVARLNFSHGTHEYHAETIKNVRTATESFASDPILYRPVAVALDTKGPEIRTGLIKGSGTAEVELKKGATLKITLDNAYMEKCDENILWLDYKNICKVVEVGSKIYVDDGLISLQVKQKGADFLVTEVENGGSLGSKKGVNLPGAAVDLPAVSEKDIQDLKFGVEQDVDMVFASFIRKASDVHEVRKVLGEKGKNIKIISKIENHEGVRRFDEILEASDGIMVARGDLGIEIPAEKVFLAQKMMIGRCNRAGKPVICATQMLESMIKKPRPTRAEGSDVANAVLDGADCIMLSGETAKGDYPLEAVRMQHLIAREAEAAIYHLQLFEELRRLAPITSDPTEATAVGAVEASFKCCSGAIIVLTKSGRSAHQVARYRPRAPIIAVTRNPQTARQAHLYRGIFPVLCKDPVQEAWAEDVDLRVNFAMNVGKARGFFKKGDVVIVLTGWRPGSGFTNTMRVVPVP
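Enzyme run at intermediate activity with final 0.1 mM ADP, 0.5 mM PEP (50 mM imidazole pH7.2, 50 mM KCl, 7 mM MgCl2), incubated 1 h at r.t. ATP formed read by Kinase-Glo luminescence, normalized to no-enzyme (full inhibition) and uninhibited wells.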
Each line names hits and unclear results; the compound was inactive in the other large screens.

CC1C/C(=C/c2ccccn2)C(=O)/C(=C/c2ccccn2)C1 (stereo not drawn)	none
COc1ccc(CCNC(=S)N2CCN(S(=O)(=O)c3ccccc3F)CC2)cc1	none
O=C1COc2ccc(C(=O)COC(=O)Cc3ccsc3)cc2N1	none
COc1ccc(NS(=O)(=O)c2cccc(C(=O)N/N=C/c3ccc(O)cc3)c2)cc1	none
CCCCC(=O)OCC(=O)Nc1ccc(SC(F)F)cc1	none
COc1ccc(N2CCN(C(=O)[C@H](Cc3c[nH]c4ccccc34)NC(C)=O)CC2)cc1	none
Cc1ccc(CN(C)C(=O)c2ccc3c(c2)NC(=O)CS3)o1	none
O=C(COc1ccccc1C(=O)N/N=C\c1ccc(O)c(O)c1)N/N=C/c1ccc(O)c(O)c1	none
COc1ccc(C(=O)NNS(=O)(=O)c2ccccc2)cc1OC	none
CC1=NN(c2ccc([N+](=O)[O-])cc2)C(=O)/C1=C\N(C)C	PKM2 inhibitor 15.8µM
O=C(CSc1n[nH]c(=O)n1C1CC1)NCc1ccccc1Cl	none
O=C(Nc1cccc(O)c1)c1cccc(S(=O)(=O)Nc2cccc(O)c2)c1	none
Cc1ccc(NC(=O)CCSc2nnc(C)o2)cc1	none
COc1cccc(C(=O)C(C#N)=C(SC)SC)c1	none
O=[N+]([O-])c1ccc2c(OCc3nnc(-c4ccccc4Br)o3)ncnc2c1	none
Cc1ccccc1NC(=O)C1CCCN1/C=C/C(=O)C(F)(F)F (stereo not drawn)	none
Cc1cccc2sc(NS(=O)(=O)c3ccccc3)nc12	none
Cc1nc(NC(=O)c2ccco2)sc1C(=O)O	PKM2 inhibitor 12.6µM
Cc1n[nH]c(=O)nc1NCc1ccco1	none
Cc1ccc(C(=O)O/N=C(\N)c2ccccn2)c(Cl)c1	PKM2 inhibitor 14.1µM
Cc1ccccc1S(=O)(=O)NCC1CCCO1 (stereo not drawn)	none
O=C(O)C[C@@H]1C(=O)O[C@@H]2C(COC(=O)c3cc(O)c(O)c(O)c3)O[C@@H](OC(=O)c3cc(O)c(O)c(O)c3)[C@@H](OC(=O)c3cc(O)c(O)c4c3[C@H]1[C@H](O)C(=O)O4)[C@H]2OC(=O)c1cc(O)c(O)c(O)c1 (stereo partly drawn)	none
COc1ccc(-c2cc(=O)[nH][nH]2)cc1	none
Clc1cc2c(c(CSc3nc4ccccc4n4cccc34)c1)OCOC2	none
O=C(NCc1ccc(Cl)cc1Cl)C1CCN(S(=O)(=O)c2ccc3c(c2)OCCCO3)CC1	none
CN(C)c1ccc(/C=N/NC(=O)c2ccnn2C)cc1	PKM2 inhibitor 7.94µM
CCC(=O)Oc1ccc(C(=O)Nc2ccc3c(c2)OCO3)cc1	PKM2 inhibitor 14.1µM
COc1ccc2nc3c(cc2c1)Cc1ccccc1-3	PKM2 inhibitor 14.1µM
COc1cc([N+](=O)[O-])ccc1NC(=O)CSc1nncn1-c1cccnc1	none
COc1cccc(C(=O)O/N=C(\N)c2ccccn2)c1	PKM2 inhibitor 8.91µM
Cc1cc(C)n2ncc(S(=O)(=O)c3ccccc3)c2n1	none
COc1ccc(-c2cc3c(nn2)-c2ccccc2C3=O)cc1	PKM2 inhibitor 15.8µM
CN(C)c1ccc(N=Nc2nc3ccccc3n2C)cc1	PKM2 inhibitor 15.8µM
Cc1cc2c(cc1S(=O)(=O)CCC(=O)N(C)C1CCCCC1)OCC(=O)N2	none
O=C(NCc1nc(-c2ccc(C(F)(F)F)cc2)no1)Nc1ccc(OC(F)(F)F)cc1	none
CC(=O)Oc1ccc(C(=O)Nc2cccc(C(=O)c3cccc(NC(=O)c4ccc(OC(C)=O)cc4)c3)c2)cc1	none
COc1cccc(CNc2nc3ccccc3n2C)c1O	none
CN(C)/C=C(\C(=O)c1ccc(F)cc1F)c1nnnn1-c1ccccc1	none
O=C(Cc1c[nH]c2ccccc12)NCc1ccc(Cl)cc1Cl	none
Cn1c(=O)n(C)c2cc(NC(=O)c3ccccc3[N+](=O)[O-])c(Br)cc21	none
O=C(Nc1ccccc1)c1cc2ccccc2o1	PKM2 inhibitor 11.2µM
CCS(=O)(=O)N1Cc2ccccc2CC1C(=O)Nc1nc2ccccc2[nH]1 (stereo not drawn)	none
CC(C)c1nc2sc(C(=O)O)c(N)c2c2c1CCCC2	none
COc1ccc(CSc2ncnc3sccc23)cc1F	none
CCOc1cc(NC(=O)c2cccs2)c(OCC)cc1NC(=O)c1cccnc1	none
COc1ccc(S(=O)(=O)Nc2ccc(-n3cccc3)cc2)cc1	none
CCOC(Cn1ccc(=O)[nH]c1=O)OCC	none
CC(=O)Oc1ccc(NC(=O)Cc2ccccc2)c(C(=O)O)c1	none
CCCCOP(=O)(OCCCC)C1(NS(=O)(=O)c2ccccc2)C=CC(=O)c2ccccc21 (stereo not drawn)	none
N/C(=N\OC(=O)c1ccc(Cl)cc1Cl)c1ccccn1	PKM2 inhibitor 14.1µM
COc1ccc2c(c1)-c1nc(NC(=O)c3cccs3)sc1CC2	none
C/C=C\C=C/C(=O)Nc1cccc(C2=NOC3(C2)C[C@H](C(N)=O)N(C(=O)Cc2ccc([N+](=O)[O-])cc2)C3)c1 (stereo partly drawn)	none
Cc1cc(Br)ccc1OCCn1ccnc1	none
O=CN/C=C/c1cc(O)ccc1O	PKM2 inhibitor 10µM
CS(=O)(=O)N(CC(=O)N/N=C/c1cc2c(cc1Br)OCO2)c1ccccc1Br	none
Cc1ccc(C(=O)O/N=C(\N)c2ccccc2)c(Cl)c1	PKM2 inhibitor 17.8µM
Cc1ccc(-c2csc(NC(=O)/C=C/c3ccco3)c2C(=O)O)cc1	none
Cn1c(=O)n(C)c2cc(NS(=O)(=O)c3cccs3)ccc21	none
COc1ccc(NC(=O)c2cc([N+](=O)[O-])ccc2O)cc1	PKM2 inhibitor 15.8µM
O=C(CSc1ccc(-c2cccs2)nn1)Nc1ccccc1	none
Cc1ccc(C(=O)CCC(=O)N2CCN(C(=O)c3ccco3)CC2)cc1	none
CNC(=S)N1CCN(S(=O)(=O)c2ccc3ccccc3c2)CC1	none
Cc1ccccc1OCC(=O)Nc1ccc2c(c1)n(C)c(=O)n2C	none
Nc1nc2c(c(=O)[nH]1)C(c1cccc3ccccc13)C1=C(N2)c2ccccc2C1=O (stereo not drawn)	none
CCS(=O)(=O)N1CCN(S(=O)(=O)c2ccc3c(c2)OCCO3)CC1	none
COc1ccc(C/C(N)=N/OC(=O)c2cccc([N+](=O)[O-])c2)cc1	none
CC(=O)Nc1sc(N/N=C\c2ccccc2F)nc1-c1cccs1	none
O=C(Oc1ccc2ccc(O)cc2c1)c1ccccc1Cl	none
O=C(NCCc1ccccc1)c1c(O)c2ccccc2[nH]c1=O	none
CCCn1c(NC(=O)c2ccco2)nc2ccccc21	none
COc1ccc(S(=O)(=O)c2nnn(-c3cccc(Cl)c3)c2N)cc1	none
O=C1C=CC(=O)N1c1cccc(-c2ccccc2)c1	none
COC(=O)Nc1c(-c2ccccc2)nc2ccccn12	none
CN(C)c1nc(N)nc(CSc2nnnn2-c2ccccc2)n1	none
COCCn1c(-c2ccccc2)cnc1SCC(=O)Nc1cccc2ccccc12	none
O=C(O)c1cc(NC(=O)c2cccc(C(=O)Nc3cc(C(=O)O)cc(C(=O)O)c3)c2)cc(C(=O)O)c1	PKM2 inhibitor 12.6µM
COc1ccc(-c2ccc(SC)nn2)cc1	PKM2 inhibitor 10µM
Cc1ccc(C)c(S(=O)(=O)N2CCN(C(=O)CSc3ccccc3F)CC2)c1	none
CC(=O)c1sc(NC(=O)c2ccc(Cn3cc(Br)cn3)o2)nc1C	none
COc1ccccc1CNC(=O)C1=CCN(S(=O)(=O)c2ccc(C)cc2)CC1	none
COc1ccc(C(=O)O/N=C(\N)Cc2ccc(Cl)cc2)cc1OC	none
Cc1ccc(N2C(=O)CC(C)(C)CC2=O)cc1Cl	none
COCCn1c(=O)[nH]c2cc(C(=O)N3CCN(c4cccc(C)c4C)CC3)ccc2c1=O	none
COc1cccc(NC(=O)CCN2C(=O)c3ccc([N+](=O)[O-])cc3C2=O)c1	none
CCc1ccc(NC(=O)CSc2nnc(C)c(=O)n2N)cc1	none
Cc1cccc(/C(N)=N/OC(=O)c2cccs2)c1	PKM2 inhibitor 12.6µM

Screening results from PubChem BioAssay.
